# Experimental data reported in article PMC7862700, “An all-to-all approach to the identification of sequence-specific readers for epigenetic DNA modifications on cytosine”.
# Legend:
# Experiment in all cases: DAPPL (digital affinity profiling via proximity ligation, sequencing); 10 mM Tris-HCl pH 7.5, 50 mM NaCl, 1 mM DTT, 4% glycerol, room temperature, 30 min; GST-TFs on glutathione beads, 16-mer random dsDNA library, 0.1% formaldehyde crosslink after washing; high values mean tight binding
# FEV = molecular target: T1, FEV (Homo sapiens, UniProt Q99581 1-238); settings: protein: recombinant; tags: N-terminal GST; dsDNA, one strand shown
# T1 sequence: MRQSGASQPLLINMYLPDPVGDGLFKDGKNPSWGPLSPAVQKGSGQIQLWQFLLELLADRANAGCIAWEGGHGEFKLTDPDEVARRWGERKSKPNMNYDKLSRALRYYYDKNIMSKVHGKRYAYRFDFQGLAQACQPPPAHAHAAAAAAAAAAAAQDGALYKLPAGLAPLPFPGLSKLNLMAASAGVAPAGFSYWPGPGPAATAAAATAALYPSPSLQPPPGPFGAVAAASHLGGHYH
# Method in brief: (§1)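 Human transcription factors were made in yeast as GST fusions, captured on glutathione beads and barcoded with DNA. With a tag-only sample included, the pool was incubated with 200 nmole of a random double-stranded 16-mer DNA library in Tris/NaCl/DTT/glycerol buffer at room temperature for 30 min, then crosslinked with 0.1% formaldehyde after washing, ligated by proximity, amplified and sequenced. For binding signal, each hexamer's read frequency for a factor is divided by its frequency for the tag-only sample.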
# ETV5 = ETV5 (Homo sapiens, UniProt P41161 1-510); settings: protein: recombinant; tags: N-terminal GST; dsDNA, one strand shown
# Method in brief: as §1
# HSF1 = HSF1 (Homo sapiens, UniProt Q00613 1-529); settings: protein: recombinant; tags: N-terminal GST; chain copies: 3; dsDNA, one strand shown
# Method in brief: as §1
# SPIC = molecular target: T2, SPIC (Homo sapiens, UniProt Q8N5J4 1-248); settings: protein: recombinant; tags: N-terminal GST; dsDNA, one strand shown
# T2 sequence: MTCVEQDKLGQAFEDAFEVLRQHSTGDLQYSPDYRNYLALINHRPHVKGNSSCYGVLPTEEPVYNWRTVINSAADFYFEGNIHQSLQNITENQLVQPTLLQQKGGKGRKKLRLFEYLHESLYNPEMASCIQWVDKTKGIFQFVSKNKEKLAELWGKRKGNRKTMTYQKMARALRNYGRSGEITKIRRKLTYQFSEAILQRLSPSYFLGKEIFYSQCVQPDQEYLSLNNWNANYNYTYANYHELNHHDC
# Method in brief: as §1
# ELF4 = ELF4 (Homo sapiens, UniProt Q99607 1-663); settings: protein: recombinant; tags: N-terminal GST; dsDNA, one strand shown
# Method in brief: as §1
# ELK4 = molecular target: T3, ELK4 (Homo sapiens, UniProt P28324-2 1-405); settings: protein: recombinant; tags: N-terminal GST; dsDNA, one strand shown
# T3 sequence: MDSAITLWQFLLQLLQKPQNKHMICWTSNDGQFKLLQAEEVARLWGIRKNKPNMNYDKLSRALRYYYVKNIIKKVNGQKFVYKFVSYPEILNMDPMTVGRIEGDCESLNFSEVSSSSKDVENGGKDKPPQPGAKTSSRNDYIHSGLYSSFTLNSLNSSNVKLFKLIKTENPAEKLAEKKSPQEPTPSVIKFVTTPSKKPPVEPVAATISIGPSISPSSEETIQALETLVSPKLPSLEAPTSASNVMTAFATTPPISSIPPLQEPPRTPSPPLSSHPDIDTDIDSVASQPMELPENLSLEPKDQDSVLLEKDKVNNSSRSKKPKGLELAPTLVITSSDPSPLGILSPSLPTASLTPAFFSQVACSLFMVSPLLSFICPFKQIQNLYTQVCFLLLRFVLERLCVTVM
# Method in brief: as §1
# ETV2 = molecular target: T4, ETV2 (Homo sapiens, UniProt O00321 1-342); settings: protein: recombinant; tags: N-terminal GST; dsDNA, one strand shown
# T4 sequence: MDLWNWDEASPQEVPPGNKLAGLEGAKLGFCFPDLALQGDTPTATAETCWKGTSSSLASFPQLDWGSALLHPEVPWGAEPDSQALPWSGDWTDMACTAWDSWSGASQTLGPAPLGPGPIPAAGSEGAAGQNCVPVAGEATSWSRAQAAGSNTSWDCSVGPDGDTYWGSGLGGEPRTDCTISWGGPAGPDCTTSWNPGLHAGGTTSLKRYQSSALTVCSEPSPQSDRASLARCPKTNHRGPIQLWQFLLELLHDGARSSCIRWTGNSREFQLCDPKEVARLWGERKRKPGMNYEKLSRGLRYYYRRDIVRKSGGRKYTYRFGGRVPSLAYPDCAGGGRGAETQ
# Method in brief: as §1
# ELF3 = molecular target: T5, ELF3 (Homo sapiens, UniProt P78545 1-371); settings: protein: recombinant; tags: N-terminal GST; dsDNA, one strand shown
# T5 sequence: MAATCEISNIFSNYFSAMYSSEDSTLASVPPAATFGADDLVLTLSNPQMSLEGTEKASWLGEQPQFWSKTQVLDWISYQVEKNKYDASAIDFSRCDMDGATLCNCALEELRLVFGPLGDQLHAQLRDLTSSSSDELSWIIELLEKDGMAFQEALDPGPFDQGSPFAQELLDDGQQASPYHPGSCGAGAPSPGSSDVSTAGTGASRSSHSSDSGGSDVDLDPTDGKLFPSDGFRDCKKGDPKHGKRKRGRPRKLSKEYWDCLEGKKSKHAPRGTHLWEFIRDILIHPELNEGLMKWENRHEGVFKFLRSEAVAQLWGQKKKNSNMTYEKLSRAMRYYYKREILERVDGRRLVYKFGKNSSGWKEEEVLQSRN
# Method in brief: as §1
# CRX = CRX (Homo sapiens, UniProt O43186 1-299); settings: protein: recombinant; tags: N-terminal GST; dsDNA, one strand shown
# Method in brief: as §1
# ETV1 = ETV1 (Homo sapiens, UniProt P50549 1-477); settings: protein: recombinant; tags: N-terminal GST; dsDNA, one strand shown
# Method in brief: as §1
# ERF = molecular target: T6, ERF (Homo sapiens, UniProt P50548 1-548); settings: protein: recombinant; tags: N-terminal GST; dsDNA, one strand shown
# T6 sequence: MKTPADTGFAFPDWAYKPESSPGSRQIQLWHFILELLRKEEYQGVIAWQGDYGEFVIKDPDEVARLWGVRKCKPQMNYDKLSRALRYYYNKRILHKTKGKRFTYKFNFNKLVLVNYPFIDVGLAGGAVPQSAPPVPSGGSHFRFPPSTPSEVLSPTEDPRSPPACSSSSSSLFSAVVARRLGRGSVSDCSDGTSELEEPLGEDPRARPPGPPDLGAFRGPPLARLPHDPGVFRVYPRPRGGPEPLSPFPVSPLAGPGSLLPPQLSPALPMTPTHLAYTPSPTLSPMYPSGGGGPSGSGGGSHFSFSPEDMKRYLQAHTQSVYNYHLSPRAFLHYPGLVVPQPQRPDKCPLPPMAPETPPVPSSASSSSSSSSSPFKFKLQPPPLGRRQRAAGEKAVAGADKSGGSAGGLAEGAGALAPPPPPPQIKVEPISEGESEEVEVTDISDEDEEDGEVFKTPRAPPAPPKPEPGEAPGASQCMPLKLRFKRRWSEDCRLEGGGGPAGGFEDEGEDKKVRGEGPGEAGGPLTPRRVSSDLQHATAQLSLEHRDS
# Method in brief: as §1
# ETV3L = molecular target: T7, ETV3L (Homo sapiens, UniProt Q6ZN32 1-361); settings: protein: recombinant; tags: N-terminal GST; dsDNA, one strand shown
# T7 sequence: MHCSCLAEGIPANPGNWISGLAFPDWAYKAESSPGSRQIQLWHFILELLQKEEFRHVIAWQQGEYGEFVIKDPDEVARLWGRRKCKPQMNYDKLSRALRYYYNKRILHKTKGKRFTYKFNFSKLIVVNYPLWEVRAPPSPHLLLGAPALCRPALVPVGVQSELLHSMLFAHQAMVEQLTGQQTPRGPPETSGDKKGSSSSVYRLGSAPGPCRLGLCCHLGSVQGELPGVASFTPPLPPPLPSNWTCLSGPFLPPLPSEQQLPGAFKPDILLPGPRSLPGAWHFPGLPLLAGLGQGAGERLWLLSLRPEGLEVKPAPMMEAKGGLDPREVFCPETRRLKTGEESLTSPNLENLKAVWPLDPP
# Method in brief: as §1
# ETS2 = molecular target: T8, ETS2 (Homo sapiens, UniProt P15036 1-469); settings: protein: recombinant; tags: N-terminal GST; dsDNA, one strand shown
# T8 sequence: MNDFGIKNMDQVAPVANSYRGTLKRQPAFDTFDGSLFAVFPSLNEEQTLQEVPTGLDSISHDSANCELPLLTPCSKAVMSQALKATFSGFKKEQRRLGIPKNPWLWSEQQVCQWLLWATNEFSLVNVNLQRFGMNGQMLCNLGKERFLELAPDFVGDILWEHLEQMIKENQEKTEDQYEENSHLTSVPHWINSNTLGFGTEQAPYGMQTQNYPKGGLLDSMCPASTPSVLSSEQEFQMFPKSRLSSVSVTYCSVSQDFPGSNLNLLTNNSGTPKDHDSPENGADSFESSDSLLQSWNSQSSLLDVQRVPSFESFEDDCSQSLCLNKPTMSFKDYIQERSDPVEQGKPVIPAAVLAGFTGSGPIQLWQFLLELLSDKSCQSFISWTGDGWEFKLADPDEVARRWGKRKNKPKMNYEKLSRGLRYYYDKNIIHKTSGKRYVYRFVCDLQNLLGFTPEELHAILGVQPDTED
# Method in brief: as §1
# SPDEF = molecular target: T9, SPDEF (Homo sapiens, UniProt O95238 1-335); settings: protein: recombinant; tags: N-terminal GST; dsDNA, one strand shown
# T9 sequence: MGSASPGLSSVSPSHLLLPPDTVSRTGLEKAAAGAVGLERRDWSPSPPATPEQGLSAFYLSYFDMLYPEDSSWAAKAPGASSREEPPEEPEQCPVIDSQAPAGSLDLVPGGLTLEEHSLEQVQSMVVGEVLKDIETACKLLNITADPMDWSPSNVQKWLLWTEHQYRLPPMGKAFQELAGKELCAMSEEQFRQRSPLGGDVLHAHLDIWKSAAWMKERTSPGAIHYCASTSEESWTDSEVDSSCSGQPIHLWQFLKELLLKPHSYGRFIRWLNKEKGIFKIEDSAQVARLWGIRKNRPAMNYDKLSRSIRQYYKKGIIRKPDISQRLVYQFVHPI
# Method in brief: as §1
# ETV7 = molecular target: T10, ETV7 (Homo sapiens, UniProt Q9Y603 1-341); settings: protein: recombinant; tags: N-terminal GST; dsDNA, one strand shown
# T10 sequence: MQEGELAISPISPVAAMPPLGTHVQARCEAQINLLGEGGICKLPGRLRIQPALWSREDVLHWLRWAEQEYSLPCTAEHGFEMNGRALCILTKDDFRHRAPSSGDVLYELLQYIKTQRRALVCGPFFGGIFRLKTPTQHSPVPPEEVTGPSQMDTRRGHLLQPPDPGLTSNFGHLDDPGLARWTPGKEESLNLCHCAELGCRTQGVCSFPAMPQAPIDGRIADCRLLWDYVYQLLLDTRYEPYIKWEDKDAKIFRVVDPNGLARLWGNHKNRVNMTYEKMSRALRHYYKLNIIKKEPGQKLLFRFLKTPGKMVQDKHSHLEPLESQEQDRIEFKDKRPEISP
# Method in brief: as §1
# ELF5 = molecular target: T11, ELF5 (Homo sapiens, UniProt Q9UKW6-2 1-255); settings: protein: recombinant; tags: N-terminal GST; dsDNA, one strand shown
# T11 sequence: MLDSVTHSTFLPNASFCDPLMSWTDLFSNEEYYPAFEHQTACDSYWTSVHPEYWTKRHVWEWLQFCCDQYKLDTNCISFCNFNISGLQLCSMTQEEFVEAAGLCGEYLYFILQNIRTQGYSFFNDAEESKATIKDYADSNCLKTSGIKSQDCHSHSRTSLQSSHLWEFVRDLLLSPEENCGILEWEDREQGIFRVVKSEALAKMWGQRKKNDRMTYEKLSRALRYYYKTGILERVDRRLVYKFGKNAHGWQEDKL
# Method in brief: as §1
# ETV3 = molecular target: T12, ETV3 (Homo sapiens, UniProt P41162-2 1-143); settings: protein: recombinant; tags: N-terminal GST; dsDNA, one strand shown
# T12 sequence: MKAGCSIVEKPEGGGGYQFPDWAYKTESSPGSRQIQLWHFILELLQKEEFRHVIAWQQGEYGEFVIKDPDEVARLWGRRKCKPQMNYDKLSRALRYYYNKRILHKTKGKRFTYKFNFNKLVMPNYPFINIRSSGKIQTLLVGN
# Method in brief: as §1
# ETV6 = ETV6 (Homo sapiens, UniProt P41212 1-452); settings: protein: recombinant; tags: N-terminal GST; dsDNA, one strand shown
# Method in brief: as §1
# Sequence of ETV5 (P41161 whole entry): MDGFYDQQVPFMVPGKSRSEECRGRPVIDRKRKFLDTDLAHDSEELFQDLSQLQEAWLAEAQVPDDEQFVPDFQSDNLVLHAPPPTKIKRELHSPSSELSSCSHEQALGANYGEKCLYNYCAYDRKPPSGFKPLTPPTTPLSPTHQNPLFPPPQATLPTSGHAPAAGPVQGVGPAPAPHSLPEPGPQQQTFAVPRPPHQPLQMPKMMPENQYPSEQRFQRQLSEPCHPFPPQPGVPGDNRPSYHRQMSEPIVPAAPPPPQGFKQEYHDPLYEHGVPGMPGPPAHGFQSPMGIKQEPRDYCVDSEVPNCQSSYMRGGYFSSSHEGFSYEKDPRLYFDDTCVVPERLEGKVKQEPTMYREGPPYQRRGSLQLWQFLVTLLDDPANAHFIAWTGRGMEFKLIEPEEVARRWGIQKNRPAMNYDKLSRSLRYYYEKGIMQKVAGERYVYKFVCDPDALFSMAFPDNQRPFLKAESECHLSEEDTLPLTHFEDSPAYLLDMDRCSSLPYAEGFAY
# Sequence of CRX (O43186 whole entry): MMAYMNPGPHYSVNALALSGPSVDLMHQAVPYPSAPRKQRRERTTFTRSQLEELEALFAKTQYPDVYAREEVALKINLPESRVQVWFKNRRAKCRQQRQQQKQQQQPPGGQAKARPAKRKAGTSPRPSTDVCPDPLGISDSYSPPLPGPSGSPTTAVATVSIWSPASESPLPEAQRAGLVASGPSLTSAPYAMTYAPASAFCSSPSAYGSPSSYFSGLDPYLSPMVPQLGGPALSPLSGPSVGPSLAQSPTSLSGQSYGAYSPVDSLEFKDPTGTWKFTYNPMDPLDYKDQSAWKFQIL
# Sequence of ELF4 (Q99607 whole entry): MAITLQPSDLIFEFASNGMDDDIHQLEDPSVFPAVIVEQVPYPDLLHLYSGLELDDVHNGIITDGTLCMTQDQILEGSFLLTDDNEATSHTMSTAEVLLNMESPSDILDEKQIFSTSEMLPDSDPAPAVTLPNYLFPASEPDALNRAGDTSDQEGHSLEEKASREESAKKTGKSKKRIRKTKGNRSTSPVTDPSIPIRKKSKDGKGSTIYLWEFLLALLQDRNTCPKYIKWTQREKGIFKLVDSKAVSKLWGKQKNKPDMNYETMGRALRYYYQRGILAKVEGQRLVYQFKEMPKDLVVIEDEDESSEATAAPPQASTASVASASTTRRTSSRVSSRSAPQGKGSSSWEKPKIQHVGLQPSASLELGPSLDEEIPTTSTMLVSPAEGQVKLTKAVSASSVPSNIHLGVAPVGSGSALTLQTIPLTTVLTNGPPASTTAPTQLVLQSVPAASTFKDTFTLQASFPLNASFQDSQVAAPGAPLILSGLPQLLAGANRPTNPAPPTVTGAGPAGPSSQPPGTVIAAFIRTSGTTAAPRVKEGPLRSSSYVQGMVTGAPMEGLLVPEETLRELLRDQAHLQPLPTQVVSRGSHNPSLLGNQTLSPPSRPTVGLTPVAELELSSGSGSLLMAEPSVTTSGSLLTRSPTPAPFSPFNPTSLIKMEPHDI
# Sequence of HSF1 (Q00613 whole entry): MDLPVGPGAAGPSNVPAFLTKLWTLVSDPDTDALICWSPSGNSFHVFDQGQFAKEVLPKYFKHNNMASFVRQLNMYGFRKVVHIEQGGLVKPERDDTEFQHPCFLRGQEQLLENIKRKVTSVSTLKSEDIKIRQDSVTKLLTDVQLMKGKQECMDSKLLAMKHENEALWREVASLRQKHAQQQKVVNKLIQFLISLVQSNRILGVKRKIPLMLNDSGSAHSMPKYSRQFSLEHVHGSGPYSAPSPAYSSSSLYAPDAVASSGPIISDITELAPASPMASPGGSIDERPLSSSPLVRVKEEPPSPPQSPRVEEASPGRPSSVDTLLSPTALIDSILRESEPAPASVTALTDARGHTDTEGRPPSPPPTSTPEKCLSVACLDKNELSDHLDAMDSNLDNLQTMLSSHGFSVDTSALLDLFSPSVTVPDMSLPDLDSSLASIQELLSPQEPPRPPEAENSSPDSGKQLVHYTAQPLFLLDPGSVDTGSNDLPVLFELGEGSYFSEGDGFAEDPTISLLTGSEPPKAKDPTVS
# Sequence of ETV6 (P41212 whole entry): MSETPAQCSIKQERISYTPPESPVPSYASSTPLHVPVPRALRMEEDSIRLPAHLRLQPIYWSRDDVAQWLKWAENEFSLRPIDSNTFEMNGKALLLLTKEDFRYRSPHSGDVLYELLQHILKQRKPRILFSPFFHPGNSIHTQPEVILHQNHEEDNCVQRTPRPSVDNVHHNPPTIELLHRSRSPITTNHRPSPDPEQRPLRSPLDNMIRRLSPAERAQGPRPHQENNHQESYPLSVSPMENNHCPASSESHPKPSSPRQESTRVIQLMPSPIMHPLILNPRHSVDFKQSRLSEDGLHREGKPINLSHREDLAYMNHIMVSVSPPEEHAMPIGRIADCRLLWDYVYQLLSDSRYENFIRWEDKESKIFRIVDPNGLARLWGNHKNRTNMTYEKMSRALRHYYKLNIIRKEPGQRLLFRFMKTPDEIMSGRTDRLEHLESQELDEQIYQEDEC
# Sequence of ETV1 (P50549 whole entry): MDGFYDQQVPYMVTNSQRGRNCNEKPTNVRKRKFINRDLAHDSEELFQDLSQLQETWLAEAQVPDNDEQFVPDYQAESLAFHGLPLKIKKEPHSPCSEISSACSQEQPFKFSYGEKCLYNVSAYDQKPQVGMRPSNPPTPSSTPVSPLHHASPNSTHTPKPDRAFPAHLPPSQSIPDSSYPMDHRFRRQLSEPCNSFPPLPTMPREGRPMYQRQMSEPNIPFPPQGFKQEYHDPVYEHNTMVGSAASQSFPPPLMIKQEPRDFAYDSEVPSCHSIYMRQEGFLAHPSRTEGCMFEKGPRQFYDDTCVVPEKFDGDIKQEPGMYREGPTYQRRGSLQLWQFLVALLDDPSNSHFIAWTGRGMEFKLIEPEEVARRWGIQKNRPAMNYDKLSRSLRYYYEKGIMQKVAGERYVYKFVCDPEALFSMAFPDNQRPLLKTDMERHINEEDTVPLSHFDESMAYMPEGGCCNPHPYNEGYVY
sequence,measurement,setting,value
TCCGCA,binding signal,FEV,"1.91 fold enrichment (6-mer frequency, TF over GST control)"
same,binding signal,ETV5,"2.24 fold enrichment (6-mer frequency, TF over GST control)"
same,binding signal,HSF1,"1.21 fold enrichment (6-mer frequency, TF over GST control)"
same,binding signal,SPIC,"2.46 fold enrichment (6-mer frequency, TF over GST control)"
same,binding signal,ELF4,"1.98 fold enrichment (6-mer frequency, TF over GST control)"
same,binding signal,ELK4,"1.76 fold enrichment (6-mer frequency, TF over GST control)"
same,binding signal,ETV2,"1.98 fold enrichment (6-mer frequency, TF over GST control)"
same,binding signal,ELF3,"2.22 fold enrichment (6-mer frequency, TF over GST control)"
same,binding signal,CRX,"1.35 fold enrichment (6-mer frequency, TF over GST control)"
same,binding signal,ETV1,"2.15 fold enrichment (6-mer frequency, TF over GST control)"
same,binding signal,ERF,"1.95 fold enrichment (6-mer frequency, TF over GST control)"
same,binding signal,ETV3L,"2.08 fold enrichment (6-mer frequency, TF over GST control)"
same,binding signal,ETS2,"2.26 fold enrichment (6-mer frequency, TF over GST control)"
same,binding signal,SPDEF,"2.24 fold enrichment (6-mer frequency, TF over GST control)"
same,binding signal,ETV7,"1.98 fold enrichment (6-mer frequency, TF over GST control)"
same,binding signal,ELF5,"2.61 fold enrichment (6-mer frequency, TF over GST control)"
same,binding signal,ETV3,"2.27 fold enrichment (6-mer frequency, TF over GST control)"
same,binding signal,ETV6,"2.18 fold enrichment (6-mer frequency, TF over GST control)"
